A short description of assay [1]: drug combination growth inhibition, ovarian cancer – cell-based, oncology-focused library, rucaparib conditional, profiling panel (AID 1508598). The settings on record: patient-derived ovarian cancer cells, CellTiter-Glo viability, 144 h, stronger effect = lower value. For orientation: In ATP-based viability assays light output follows the ATP content of the culture.
The nature of assay [2]: Wnt pathway potentiators raising nuclear beta-catenin – imaging, WNT3A-conditioned medium, mouse C2C12, NPC library, primary screen (AID 1117326; in the data active = nuclear beta-catenin stimulation mostly above about 4.2%, no sharp cut-off; inactive = mostly below about 10%). The settings on record: stronger effect = higher value.
A short description of assay [3]: stimulators of insulin release from INS-1E, primary screen, cell-based, 5 mM glucose, NPC library (AID 1117329;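 active = compound raises insulin release from rat beta cells at 5 mM glucose, no numeric limit stated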). Particulars: rat INS-1E insulin secretion, at 10 µM, stronger effect = higher value.
Assay [4] can be described thus: growth inhibition of GSK3B-pretreated HCT116 cells – cell-based, CellTiter-Glo, 0.2 to 20 µM (AID 1117336;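 active = compounds lowering colon cancer cell viability after pretreatment blocking the GSK3B kinase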). The settings on record: HCT116 viability after GSK3B inhibitor, at 20 µM, stronger effect = higher value.
Assay [5] in a line: inhibition of endothelial tube formation, primary screen, imaging, VEGF stimulated, CD31 staining, tube area, NPC library (AID 1117340;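 active = compound that reduces growth-factor-driven endothelial tube area in a mixed cell culture, no cutoff stated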). The settings on record: VEGF-stimulated ADSC/ECFC co-culture, at 10 µM, stronger effect = higher value.
Assay [6] is described as follows: GLP1 release stimulators, primary, NCI-H716, NPC library (AID 1117341;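 active = compound raises GLP1 secretion from the human gut endocrine cells, with no numeric limit stated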). Particulars: NCI-H716 cells, at 10 µM, stronger effect = higher value.
Assay [7] can be described thus: HCT116 colon cancer cell growth inhibition, primary screen, CellTiter-Glo luminescence, NPC library (AID 1117342;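 active = compounds that lower survival of HCT116 colon cancer cells in the luminescence readout, no numeric limit stated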). The settings on record: at 20 µM (top of the series).
Assay [8] can be described thus: reduced SW480 viability measured with CellTiter-Glo, NPC library, primary (AID 1117343;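 active = compounds that lower viability of the colon cancer cells in the luminescence readout, with no numeric limit stated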). The settings on record: CellTiter-Glo luminescence; at 20 µM (top of the series) unless noted.
Assay [9] in a line: NPC library primary testing for decreased DLD-1 cell viability via CellTiter-Glo (AID 1117346;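 active = compounds that lower survival of DLD-1 colon cancer cells in the luminescence readout, no cutoff given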). The settings on record: DLD-1 viability, CellTiter-Glo luminescence; at 20 µM (top of the series).
The nature of assay [10]: viability loss in pontine glioma line – cell-based, JHH-DIPG-1, MIPE4.0, CellTiter-Glo, qHTS, dose response (AID 1347062; cut-off not given, nearly all actives have AC50 up to about 27 µM;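 for AC50: cells exposed to compound for two days before readout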). Particulars: JHH-DIPG-1 viability, CellTiter-Glo ATP luminescence.
Assay [11] is described as follows: viability loss in pontine glioma line – cell-based, SU-DIPG-IV, MIPE4.0, CellTiter-Glo, qHTS, dose response (AID 1347063; cut-off not given, nearly all actives have AC50 up to about 30 µM;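 note: compound exposure lasted 48 hours before the viability readout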). The settings on record: CellTiter-Glo ATP luminescence.
Assay [12] is described as follows: growth inhibition of DIPG cells – cell-based, MIPE4.0 library, CellTiter-Glo luminescence, qHTS (AID 1347066; cut-off not given, nearly all actives have AC50 up to about 30 µM;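 note: cells exposed to compound for 48 hours before readout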). Particulars: SU-DIPG-VI viability, CellTiter-Glo ATP luminescence.
Assay [13] is described as follows: viability loss with induced miR-34 in A549 – imaging, A549 dox-inducible miR-34, nuclei and caspase counts, primary screen (AID 1347080;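 active = compounds whose cell count with miR-34 switched on is under 0.7 times the count with it off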). Particulars: A549 miR-34 inducible, Hoechst nuclei count, 48 h.
The nature of assay [14]: MELAS cybrid and Rieske KO viability enhancers – cell-based, MELAS cybrids, Rieske KO mouse fibroblasts, CellTiter-Glo, primary screen (AID 1508586;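 active = mean z-score across replicates of 1.96 or higher in either the MELAS or the Rieske mutant cell line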;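 note: z relative to plate mean and SD of compound and empty wells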). The settings on record: low glucose.
Assay [15] can be described thus: growth inhibition of DIPG cells – cell-based, MIPE5.0 library, qHTS (AID 1347068; cut-off not given, nearly all actives have IC50 up to about 30 µM). Particulars: SU-DIPG-XXV viability. (In general: Quantitative high-throughput screening tests each substance at several concentrations.)
The nature of assay [16]: P. berghei load reduction in hepatocytes – cell-based, HepG2, luciferase luminescence, HepG2 viability, primary screen (AID 624349; in the data active = parasite load remaining mostly below about 12%, no sharp cut-off; inactive = mostly above about 10%;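 note: 100% = mean of DMSO negative control wells on the same plate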). Particulars: P. berghei liver stage in HepG2, luciferase luminescence, concentration not given here; parasite load remaining: stronger effect = lower value; viability: measured here: HepG2 viability without parasites.
Assay [17] in a line: galactose survival enhancers in mitochondrial complex I cybrids – cell-based, galactose medium, ATP luminescence, primary screen (AID 1645843;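 active = z-score of at least 1.8 in each of two replicates, scored against plate mean and spread of sample wells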;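 note: positive z means more ATP and so rescue of galactose-driven cybrid death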). The settings on record: complex I mutant cybrid cells, 72 h, stronger effect = higher value.
[18] abbreviates: stronger effect = lower value, cell number ratio, induced over uninduced.
[19] abbreviates: measured here: relative caspase fold change +Dox/-Dox.
Setting [20] is: measured here: total cells with miR-34 induction, stronger effect = lower value.
Setting [21] is: measured here: total cells without miR-34 induction.
Where [22] appears, read: MELAS cybrid survival, CellTiter-Glo 48 h, stronger effect = higher value.
Where [23] appears, read: Rieske KO mouse fibroblast survival, CellTiter-Glo 72 h.

“And” between values parts separate entries of the source, which are not always exact repeats. Equal entries are not always repeated. Results filed as inconclusive are left out. The source made the active and inactive calls.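 Rule for the calls, unless noted: active = normalized viability below 100% at a tested concentration; inactive = the rest.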

By viability is commonly meant a read-out of living cells in per cent, often relative to untreated cells. Broadly, the AC50 is the concentration at which the activity in the assay is half-maximal.

Turning to `COc1nc(N)nc2c1ncn2[C@@H]1O[C@H](CO)[C@@H](O)[C@@H]1O`, the viability in [1] (at 0.0781 µM, OCI-C5x cells, with rucaparib 10 µM, 100% = cells with rucaparib alone) is 113% (inactive); in assay [1] (at 0.0781 µM, OCI-C5x cells, without rucaparib) it was 99.7% (active); in assay [1] (at 0.0781 µM, OCI-P5x cells, with rucaparib 20 µM, 100% = cells with rucaparib alone), 94.2% (active); in [1] (at 0.0781 µM, OCI-P5x cells, without rucaparib) it was 101% (inactive); in assay [1] (at 0.313 µM, OCI-C5x cells, with rucaparib 10 µM, 100% = cells with rucaparib alone), 101% (inactive); in assay [1] (at 0.313 µM, OCI-C5x cells, without rucaparib) it was 90.4% (active). Moreover, the viability in assay [1] (at 0.313 µM, OCI-P5x cells, with rucaparib 20 µM, 100% = cells with rucaparib alone) is 98% (active); in assay [1] (at 0.313 µM, OCI-P5x cells, without rucaparib), 97% (active); in assay [1] (at 1.25 µM, OCI-C5x cells, with rucaparib 10 µM, 100% = cells with rucaparib alone), 102% (inactive); in assay [1] (at 1.25 µM, OCI-C5x cells, without rucaparib), 83.3% (active); in assay [1] (at 1.25 µM, OCI-P5x cells, with rucaparib 20 µM, 100% = cells with rucaparib alone), 90.5% (active); in assay [1] (at 1.25 µM, OCI-P5x cells, without rucaparib), 90.1% (active). Besides, the viability in assay [1] (at 5 µM, OCI-C5x cells, with rucaparib 10 µM, 100% = cells with rucaparib alone) was 92.9% (active); in [1] (at 5 µM, OCI-C5x cells, without rucaparib) it was 84.3% (active); in assay [1] (at 5 µM, OCI-P5x cells, with rucaparib 20 µM, 100% = cells with rucaparib alone), 80.3% (active); in [1] (at 5 µM, OCI-P5x cells, without rucaparib) it was 90% (active).

With `O=C(OC1C[C@H]2CC[C@@H](C1)[N+]21CCCC1)C(O)(c1ccccc1)c1ccccc1` (stereo partly specified), the nuclear beta-catenin stimulation in [2] (at 10 µM) is -1.3% (inactive); in assay [2] (stimulation, at 2 µM) it was -2%. In addition, the insulin secretion stimulation in assay [3] was 1.3% (inactive). Also, the viability decrease in [4] is -50.2% (inactive). Further, in assay [5], the tube area decrease is 10.7% (inactive). For the same compound, the GLP1 secretion stimulation in [6] is -3.1% (inactive). For the same compound, the inhibition of viability in assay [7] is 7.13% (inactive). The viability decrease (inhibition) in [8] was -11.6% (inactive); in assay [9], -9.1% (inactive). The outcome in [10], in assay [11] and in assay [12] was inactive. Further, the fold change in [13] (setting [18]) was 1.02 (inactive); in assay [13] (setting [19]) it was 0.872. Besides, the cell count in assay [13] (setting [20]) amounted to 10400; in assay [13] (setting [21]), 10200. Also, the z-score is -0.39 (inactive) in assay [14] (setting [22]) and 0.689 in assay [14] (setting [23]).

On to `CCCCCCOC(=O)NC(=N)c1ccc(NCc2nc3cc(C(=O)N(CCC(=O)OCC)c4ccccn4)ccc3n2C)cc1`, for which the nuclear beta-catenin stimulation was 2.7% (inactive) in [2] (at 10 µM) and 2.3% in assay [2] (stimulation, at 2 µM). For the same compound, the insulin secretion stimulation in [3] was 0.9% (inactive). Also, the viability decrease in [4] is 78.3% (active). Also, the tube area decrease in assay [5] was -1.4% (inactive). The GLP1 secretion stimulation in assay [6] is -2.6% (inactive). The inhibition of viability in [7] was 118% (active). The viability decrease (inhibition) in assay [8] was 155% (active); in [9], 102% (active). Also, the AC50 in [10] and in assay [12] was 26.4 µM (active) throughout. Moreover, the outcome in assay [11] and in assay [15] was inactive.

On to `O=C(Nc1cccc2c(=O)cc(-c3nn[nH]n3)oc12)c1ccc(OCCCCc2ccccc2)cc1`, for which, in assay [16], the parasite load remaining is 45% (inactive). Further, the viability in [16] stood at 94.5%. Further, the nuclear beta-catenin stimulation was 0.3% (inactive) in assay [2] (at 10 µM) and -0.2% in [2] (stimulation, at 2 µM). The insulin secretion stimulation in [3] was 2.85% (inactive). The viability decrease in assay [4] is 108% (active). The tube area decrease in assay [5] is -18.5% (inactive). Moreover, in [6], the GLP1 secretion stimulation is 21.5% (active). In addition, the inhibition of viability in assay [7] was 112% (active). Besides, the figures for the viability decrease (inhibition) in [8] and in assay [9] were 125% (active) and 88.8% (active), respectively. Moreover, in assay [12], the outcome was inactive. Also, the fold change is 0.93 (inactive) and 0.898 (inactive) in [13] (setting [18]); 0.309 and 1.37 in assay [13] (setting [19]). In addition, the cell count in assay [13] (setting [20]) is 5160 and 10700; in assay [13] (setting [21]) it was 5550 and 12000. The z-score in assay [14] (setting [22]) is 0.447 (inactive) and -0.129 (inactive); in assay [14] (setting [23]), 0.183 and 0.319; in [17], 1.36 (inactive).

For the compound `COC(=O)N[C@H](C(=O)N[C@@H](Cc1ccccc1)[C@@H](O)CN(Cc1ccc(-c2ccccn2)cc1)NC(=O)[C@@H](NC(=O)OC)C(C)(C)C)C(C)(C)C`, the parasite load remaining in [16] is 62.2% (inactive). In addition, in [16], the viability turned out to be 276%. For the same compound, the nuclear beta-catenin stimulation in assay [2] (at 10 µM) is 2.9% (inactive); in assay [2] (stimulation, at 2 µM), 0.8%. The insulin secretion stimulation in assay [3] is 2.15% (inactive). Moreover, the viability decrease in assay [4] was -7% (inactive). Further, in assay [5], the tube area decrease was 82.7% (active). Further, the GLP1 secretion stimulation in assay [6] was -0.7% (inactive). For the same compound, the inhibition of viability in assay [7] is 5.8% (inactive). The results for the viability decrease (inhibition) in assay [8] and in assay [9] were -2% (inactive) and -6.7% (inactive), respectively. The result in [10] and in assay [12] was inactive. Further, the results for the fold change in assay [13] (setting [18]) and in assay [13] (setting [19]) were 0.809 (inactive) and 0.911, respectively. Besides, the results for the cell count in [13] (setting [20]) and in [13] (setting [21]) were 8470 and 10500, respectively. Further, the z-score in [14] (setting [22]) is -0.0891 (inactive); in assay [14] (setting [23]), -1.39; in assay [17], 0.325 (inactive).

(Values after PubChem BioAssay.)
